# From PubChem BioAssay (EPA / NIEHS)
# Calls of active or inactive are those of the source. Rule for the calls: active = hit-call score of the fitted dose curve at least 0.9, where 1 is the maximum; inactive = score below 0.9.
# Read-out: ATP-citrate lyase (ACLY), ACLY (gene 47)
# Assay: LTEA_HepaRG_ACLY: Life Technologies and Expression Analysis (LTEA) Assay for ATP-citrate lyase (ACLY) using HepaRG (AID 2283466)
# Details: mRNA level, 48 h; actives raise or lower the signal
# Method: LTEA_HepaRG is a cell based, multiplexed-readout assay that uses HepaRG, a human liver cell line, with measurements taken at 48 hours after chemical dosing on a 96-well plate.LTEA_HepaRG_ACLY is one of 102 assay component(s) measured in the LTEA HepaRG cell culture assay. It is a marker of Steatosis.Data from the assay component LTEA_HepaRG_ACLY was analyzed into 1 endpoint. This assay endpoint, LTEA_HepaRG_ACLY, was analyzed with bidirectional fitting relative to DMSO as the negative control and baseline of activity. Using a type of inducible reporter, measures of mRNA induction for gain or loss-of-signal activity can be used to understand regulation of transcription factor activity. To generalize the intended target to other relatable targets, this assay endpoint is annotated to the lyase intended target family, where the subfamily is steatosis.
# A total of 1060 chemcials from the ToxCast library were tested in eight-point concentration-response experiments. Cell culture and cytotoxicity assays were conducted at Thermo Fisher Scientific's Custom Services facility (Madison, WI). A single lot of human HepaRG cells (Thermo Fisher Scientific, Frederick, MD) was used for the cell culture experiments. 96-well format collagen type I coated plates of human HepaRG cells were prepared using established methods. Briefly, cryopreserved HepaRG cells were thawed, plated at a density of approximately 100,000 cells/well in HepaRG Thaw, Plate, and General Purpose media (HPRG770, Thermo Fisher Scientific), and incubated for 48 hours. 0.5% DMSO was selected as vehicle control to balance the requisite need of DMSO in HepaRG cultures to maintain differentiation (for example, baseline metabolism, proportions of hepatocytes vs. cholangiocytes), while enabling further hepatic receptor pathway activation (for example, PXR and CAR) in response to chemical exposure. 48 hours after plating, the culture medium was replaced with HepaRG Serum-Free Incudtion Media. Cells were exposed to each test chemical in duplicate and maintained in CO2 incubators for another 48 hours. Chemical plates were thawed to room temperature and 200x concentrations of treatment groups were prepared. 8-point conentration-reponse curves were made with the highest exposure at 100 uM, followed by half-log dilutions, all in 0.5% DMSO. Each test plate contained variouse controls, induction positive controls (1mM phenobarbital), cytotoxicity positive controls ([…] aflatoxin B1), vehicle controls (0.5% DMSO), and total lysis controls (0.5% DMSO). Cell morphology images were taken using an Essen IncuCyte FLR automated microscope, with six 96-well plates imaged in about 24 minutes. Images were captured and exported and JPEG files. Spent culture media was transfered to black-well plates for the LDH assay, and remaining media was sorted at -80 C for later use. Cells were treated with RLT buffer and frozen until shipped for gene expression analysis. Total RNA was isolated from the cell suspension in 75 uL of Buffer RLT (Qiagen, Germantown, MD 20874) by Quintiles/Expression Analysis (Durham, NC) using a custom isolation procedure. Total RNA from each plate well was transferred to a preamplification plate. Fluidigm's 96.96 Dynamic ArrayTM (Fluidigm, Amsterdam, the Netherlands) technology was used for gene expression analyses by quantitative reverse transcription polymerase chain reaction (qRT-PCR, performed by Quintiles/Expression Analysis, Durham, NC)89. Standard TaqManTM Assays (Applied Biosystems/ThermoFisher Scientific, Foster City, CA) were used to assess the expression of 93 genes selected based on their selectivity and sensitivity to important hepatic receptors known to be modulated by environmental chemicals; importance in human hepatocyte functionality; and hepatotoxicity. […]
Compound,outcome,AC50
Cc1cc(Cl)ccc1OCC(=O)O,inactive,–
CCCC1COC(Cn2cncn2)(c2ccc(Cl)cc2Cl)O1 (stereo not given),–,11.9 µM (active)
COc1nc(NC(C)C)nc(NC(C)C)n1,inactive,–
CC(C)Oc1cc(-n2nc(C(C)(C)C)oc2=O)c(Cl)cc1Cl,–,77.4 µM (active)
CCOC(=O)C(Cl)Cc1cc(-n2nc(C)n(C(F)F)c2=O)c(F)cc1Cl (stereo not given),inactive,–
COC(=O)C(C)Oc1ccc(Oc2ccc(Cl)cc2Cl)cc1 (stereo not given),inactive,–
CN(C)C(=S)SSC(=S)N(C)C,inactive,–
CCCCNC(=O)OCC#CI,inactive,–
C=CCC1=C(C)C(OC(=O)C2C(C=C(C)C)C2(C)C)CC1=O (stereo not given),inactive,–
CO/C=C(/C(=O)OC)c1ccccc1Oc1cc(Oc2ccccc2C#N)ncn1,inactive,–
COP(N)(=O)SC (stereo not given),inactive,–
Cc1ccc(-c2c(Cl)nc(C#N)n2S(=O)(=O)N(C)C)cc1,–,50 µM (active)
CC1COC(Cn2cncn2)(c2ccc(Oc3ccc(Cl)cc3)cc2Cl)O1 (stereo not given),–,86.7 µM (active)
N#Cc1cc(Br)c(O)c(Br)c1,–,23.5 µM (active)
O=C(O)COc1nc(Cl)c(Cl)cc1Cl,inactive,–
N#Cc1nn(-c2c(Cl)cc(C(F)(F)F)cc2Cl)c(N)c1S(=O)C(F)(F)F (stereo not given),inactive,–
O=C(O)c1nc(Cl)ccc1Cl,inactive,–
Fc1ccc(Oc2ccnc3cc(Cl)cc(Cl)c23)cc1,inactive,–
O=C(Nc1ccccc1)Nc1ccnc(Cl)c1,–,80.4 µM (active)
C=CC1(C)OC(=O)N(c2cc(Cl)cc(Cl)c2)C1=O (stereo not given),inactive,–

Compound,outcome,AC50
CC(C)C1(C)N=C(c2nc3ccccc3cc2C(=O)O)NC1=O (stereo not given),inactive,–
COC(=O)N(OC)c1ccccc1COc1ccn(-c2ccc(Cl)cc2)n1,inactive,–
Cc1c(F)c(F)c(COC(=O)C2C(/C=C(\Cl)C(F)(F)F)C2(C)C)c(F)c1F (stereo not given),inactive,–
CCOc1cc(Oc2ccc(C(F)(F)F)cc2Cl)ccc1[N+](=O)[O-],inactive,–
COC(=O)C=C(C)OP(=O)(OC)OC,inactive,–
CCNc1nc(Cl)nc(NCC)n1,inactive,–
CC(C)(C)c1ccc(CSc2cnn(C(C)(C)C)c(=O)c2Cl)cc1,–,1.72 µM (active)
CCCCC(CC)COC(=O)c1ccccc1C(=O)OCC(CC)CCCC (stereo not given),inactive,–
N#CC(CCc1ccc(Cl)cc1)(Cn1cncn1)c1ccccc1 (stereo not given),–,12.9 µM (active)
COC(=O)c1ccccc1C(=O)OC,inactive,–
CCCCNC(=O)n1c(NC(=O)OC)nc2ccccc21,inactive,–
CCCCOC(=O)c1ccccc1C(=O)OCCCC,inactive,–
CNC(=S)S,inactive,–
COc1ccc(C(c2ccc(OC)cc2)C(Cl)(Cl)Cl)cc1,inactive,–
CCc1nn(C)c(C(=O)NCc2ccc(C(C)(C)C)cc2)c1Cl,–,0.502 µM (active)
C#CCOS(=O)OC1CCCCC1Oc1ccc(C(C)(C)C)cc1 (stereo not given),–,35 µM (active)
CC(Oc1ccc(Cl)cc1Cl)C(=O)O (stereo not given),–,50 µM (active)
CCOP(=S)(OCC)SCn1c(=O)oc2cc(Cl)ccc21,inactive,–
C=CCC1=C(C)[C@@H](OC(=O)[C@@H]2[C@@H](C=C(C)C)C2(C)C)CC1=O,inactive,–
CC1=C(C(=O)Nc2ccccc2)SCCO1,inactive,–
